# A number with no mark means an inactive call. No rule for the calls is given here.
# Test system: Aerobactin synthetase IucA (Klebsiella pneumoniae, hypervirulent)
# Assay: IucA enzyme inhibition, biochemical, LOPAC library, absorbance readout (AID 1346212);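 also: 100% = no compound wells and 0% = no enzyme wells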
# Conditions: IucA enzyme assay, absorbance (OD) readout; hits give low values;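 tested at 8 µM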
row,SMILES,remaining activity [%]
1,C=C1C(=O)O[C@@H]2[C@H]3O[C@]3(C)CC/C=C(\C)CC[C@@H]12,119
2,CCCCCCN(CCCCCC)C(=O)Cc1c(-c2ccc(F)cc2)[nH]c2ccccc12,97.1
3,CC(=O)NNC(=O)N1Cc2ccccc2Oc2ccc(Cl)cc21,105
4,O=C1c2ccccc2-c2n[nH]c3cccc1c23,88.6
5,O=C(OCCN1CCOCC1)C1(c2ccccc2)CCCCC1,123
6,O=C(Nc1nc2ccccc2n1CCN1CCOCC1)c1cccc([N+](=O)[O-])c1,120
7,CC(=O)N1CCN(c2ccc(OC[C@H]3CO[C@](Cn4ccnc4)(c4ccc(Cl)cc4Cl)O3)cc2)CC1,121
8,CN(C)S(=O)(=O)c1ccc2c(c1)/C(=C/c1cc3c([nH]1)CCCC3)C(=O)N2,121
9,C/C(=C\c1ccc(C(=O)O)cc1)c1ccc2c(c1)C(C)(C)CCC2(C)C,97.8
10,CN(C)CC/C=C1/c2ccccc2Sc2ccc(Cl)cc21,115
11,COc1cc(/C=C(\C#N)C(=O)c2ccc(O)c(O)c2)cc(I)c1O,85.4
12,COc1ccccc1NC(=O)Nc1nc(-c2cccnc2)nc2ccccc12,105
13,CCCCCCCCCCC/C=C\C(C)(C)/C=C\CCCC(=O)O,86.5
14,O=C1NC(c2cccc([N+](=O)[O-])c2)=CCN1c1ccccc1O,105
15,O=c1onc2cnc3ccccc3n12,112
16,O=C(O)[C@@H]1C[C@H](C(=O)O)N1,109
17,Nc1nc(OCc2ccccc2)c2[nH]cnc2n1,103
18,CCCn1c(=O)c2[nH]c(-c3ccc(OCC(=O)Nc4ccc(C#N)cc4)cc3)nc2n(CCC)c1=O,109
19,CCOC(=O)Nc1ccc(NCc2ccc(F)cc2)nc1N,97.8
20,C[N+](C)(CCCCCC[N+](C)(C)CCCN1C(=O)c2cccc3cccc(c23)C1=O)CCCN1C(=O)c2cccc3cccc(c23)C1=O,100

row,SMILES,remaining activity [%]
1,CCOC(=O)C12CC1/C(=N\O)c1ccccc1O2 (stereo not given),108
2,CNC[C@H](O)c1ccc(O)c(O)c1,94.5
3,O=C(c1ccc(Cl)cc1)N1CCN(c2ccc([N+](=O)[O-])c3ncccc23)CC1,120
4,CCn1ccnc1CC1COc2ccccc2O1 (stereo not given),112
5,OC(CN1CCN(c2cccc(Cl)c2)CC1)C(c1ccccc1)c1ccccc1 (stereo not given),114
6,COc1cccc(NC(=O)/C=C/c2ccc(Cl)cc2)c1,101
7,CCN(CC)CCCCCCCCOC(=O)c1cc(OC)c(OC)c(OC)c1,100
8,Brc1c(Br)c(Br)c2n[nH]nc2c1Br,120
9,NC(=O)C(=O)O,121
10,N#C/C(=C\c1ccc(O)c(O)c1)C(=O)NCc1ccccc1,101
11,N=C(N)c1ccc(N)cc1,112
12,NCCC1CCCC(CCN)N1 (stereo not given),115
13,CC(C)C[C@H](NC(=O)[C@H](O)[C@H](N)Cc1ccccc1)C(=O)O,120
14,Cc1oncc1C(=O)Nc1ccc(C(F)(F)F)cc1,110
15,Cn1ccc2cc3c(cc21)CCN3C(=O)Nc1cccnc1,102
16,CCCCCCCC/C=C\CCCCCCCC(=O)NCCO,98.7
17,C=C[C@@]1(C)CC(=O)[C@]2(O)[C@@]3(C)[C@@H](O)CCC(C)(C)[C@@H]3[C@H](O)[C@H](OC(C)=O)[C@@]2(C)O1,107
18,CC(C)NC[C@H](O)COc1cccc2[nH]ccc12,116
19,CCN(CC)CCOC(=O)c1cc(Cl)c(N)cc1OC,103
20,CC(=O)[C@]1(O)Cc2c(O)c3c(c(O)c2[C@@H](O[C@H]2C[C@H](N)[C@H](O)[C@H](C)O2)C1)C(=O)c1ccccc1C3=O,125
